# Measurements: ChEMBL document CHEMBL1961873, “Compounds: GSK PKIS; Assays: Nanosyn kinase panel” (2012)
# Key:
# [1] = biological target: Sphingosine kinase 1 (Homo sapiens) (UniProt Q9NYA1); conditions: at 1 µM;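 also: mean SPHK1 inhibition value reported from the GSK PKIS kinase panel screen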
# [2] = biological target: T1, Sphingosine kinase 2 (Homo sapiens) (UniProt Q9NRA0); conditions: at 0.1 µM
# T1 sequence (whole entry): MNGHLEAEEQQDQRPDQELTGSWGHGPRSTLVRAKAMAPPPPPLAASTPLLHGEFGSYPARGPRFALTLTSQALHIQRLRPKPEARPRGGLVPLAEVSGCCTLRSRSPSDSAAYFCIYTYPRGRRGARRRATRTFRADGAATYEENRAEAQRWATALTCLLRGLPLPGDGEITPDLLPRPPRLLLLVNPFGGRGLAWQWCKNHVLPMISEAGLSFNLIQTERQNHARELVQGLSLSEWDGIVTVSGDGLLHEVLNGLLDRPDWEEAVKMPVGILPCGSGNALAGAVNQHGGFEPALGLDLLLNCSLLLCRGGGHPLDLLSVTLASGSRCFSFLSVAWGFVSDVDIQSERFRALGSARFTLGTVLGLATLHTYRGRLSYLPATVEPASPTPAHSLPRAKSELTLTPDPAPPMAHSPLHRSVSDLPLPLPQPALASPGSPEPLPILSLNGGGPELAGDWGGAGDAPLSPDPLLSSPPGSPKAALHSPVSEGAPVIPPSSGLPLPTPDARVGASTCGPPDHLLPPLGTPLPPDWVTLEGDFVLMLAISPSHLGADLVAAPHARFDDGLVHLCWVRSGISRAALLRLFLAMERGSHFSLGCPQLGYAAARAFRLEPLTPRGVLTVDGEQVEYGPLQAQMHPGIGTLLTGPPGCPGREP
# [3] = biological target: T1, Sphingosine kinase 2 (Homo sapiens); conditions: at 1 µM
# [4] = biological target: Casein kinase II subunit alpha (Homo sapiens) (UniProt P68400); conditions: at 0.1 µM
# [5] = biological target: Casein kinase II subunit alpha (Homo sapiens) (UniProt P68400); conditions: at 1 µM
# [6] = biological target: T2, Inhibitor of nuclear factor kappa-B kinase subunit alpha (Homo sapiens) (UniProt O15111); conditions: at 0.1 µM
# T2 sequence (whole entry): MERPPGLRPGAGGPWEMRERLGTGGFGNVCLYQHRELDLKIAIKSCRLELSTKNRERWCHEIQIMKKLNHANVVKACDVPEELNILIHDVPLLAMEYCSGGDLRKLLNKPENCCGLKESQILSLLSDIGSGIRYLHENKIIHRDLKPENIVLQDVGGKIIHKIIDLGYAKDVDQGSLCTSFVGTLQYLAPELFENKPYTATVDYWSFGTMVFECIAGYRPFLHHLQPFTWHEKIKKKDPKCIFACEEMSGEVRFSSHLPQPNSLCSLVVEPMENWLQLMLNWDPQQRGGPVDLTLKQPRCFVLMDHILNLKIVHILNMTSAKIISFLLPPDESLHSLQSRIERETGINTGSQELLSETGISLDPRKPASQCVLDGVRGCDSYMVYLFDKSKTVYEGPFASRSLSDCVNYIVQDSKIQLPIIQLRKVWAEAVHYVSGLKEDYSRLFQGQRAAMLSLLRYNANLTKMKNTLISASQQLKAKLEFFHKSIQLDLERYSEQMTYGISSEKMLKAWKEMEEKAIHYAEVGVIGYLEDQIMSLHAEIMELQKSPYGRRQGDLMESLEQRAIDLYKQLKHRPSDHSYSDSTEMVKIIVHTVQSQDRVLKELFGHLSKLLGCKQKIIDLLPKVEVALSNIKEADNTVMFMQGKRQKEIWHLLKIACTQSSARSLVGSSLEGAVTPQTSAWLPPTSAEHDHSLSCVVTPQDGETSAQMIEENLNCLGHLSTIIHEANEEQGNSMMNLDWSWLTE
# [7] = biological target: T2, Inhibitor of nuclear factor kappa-B kinase subunit alpha (Homo sapiens); conditions: at 1 µM
# [8] = biological target: T3, Inhibitor of nuclear factor kappa-B kinase subunit beta (Homo sapiens) (UniProt O14920); conditions: at 0.1 µM
# T3 sequence (whole entry): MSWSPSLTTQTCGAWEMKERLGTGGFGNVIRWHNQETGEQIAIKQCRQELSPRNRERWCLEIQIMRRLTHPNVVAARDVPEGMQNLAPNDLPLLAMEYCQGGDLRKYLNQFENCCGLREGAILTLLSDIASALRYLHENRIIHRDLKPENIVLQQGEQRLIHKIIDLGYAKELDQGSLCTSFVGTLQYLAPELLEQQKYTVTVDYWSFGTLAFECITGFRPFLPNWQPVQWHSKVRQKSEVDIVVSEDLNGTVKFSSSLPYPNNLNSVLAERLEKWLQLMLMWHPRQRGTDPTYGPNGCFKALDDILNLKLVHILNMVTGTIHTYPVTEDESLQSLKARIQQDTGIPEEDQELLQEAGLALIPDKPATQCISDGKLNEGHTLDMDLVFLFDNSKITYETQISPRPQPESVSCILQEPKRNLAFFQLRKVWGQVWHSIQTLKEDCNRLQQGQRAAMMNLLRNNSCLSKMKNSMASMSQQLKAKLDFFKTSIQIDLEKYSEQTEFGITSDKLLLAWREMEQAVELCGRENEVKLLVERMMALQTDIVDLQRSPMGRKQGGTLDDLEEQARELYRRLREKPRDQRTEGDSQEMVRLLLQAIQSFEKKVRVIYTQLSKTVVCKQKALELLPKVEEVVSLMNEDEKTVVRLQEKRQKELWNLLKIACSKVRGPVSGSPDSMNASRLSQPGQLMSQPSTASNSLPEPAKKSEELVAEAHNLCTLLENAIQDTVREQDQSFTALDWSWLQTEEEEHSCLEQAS
# [9] = biological target: T3, Inhibitor of nuclear factor kappa-B kinase subunit beta (Homo sapiens); conditions: at 1 µM
# [10] = biological target: T4, Inhibitor of nuclear factor kappa-B kinase subunit epsilon (Homo sapiens) (UniProt Q14164); conditions: at 0.1 µM
# T4 sequence (whole entry): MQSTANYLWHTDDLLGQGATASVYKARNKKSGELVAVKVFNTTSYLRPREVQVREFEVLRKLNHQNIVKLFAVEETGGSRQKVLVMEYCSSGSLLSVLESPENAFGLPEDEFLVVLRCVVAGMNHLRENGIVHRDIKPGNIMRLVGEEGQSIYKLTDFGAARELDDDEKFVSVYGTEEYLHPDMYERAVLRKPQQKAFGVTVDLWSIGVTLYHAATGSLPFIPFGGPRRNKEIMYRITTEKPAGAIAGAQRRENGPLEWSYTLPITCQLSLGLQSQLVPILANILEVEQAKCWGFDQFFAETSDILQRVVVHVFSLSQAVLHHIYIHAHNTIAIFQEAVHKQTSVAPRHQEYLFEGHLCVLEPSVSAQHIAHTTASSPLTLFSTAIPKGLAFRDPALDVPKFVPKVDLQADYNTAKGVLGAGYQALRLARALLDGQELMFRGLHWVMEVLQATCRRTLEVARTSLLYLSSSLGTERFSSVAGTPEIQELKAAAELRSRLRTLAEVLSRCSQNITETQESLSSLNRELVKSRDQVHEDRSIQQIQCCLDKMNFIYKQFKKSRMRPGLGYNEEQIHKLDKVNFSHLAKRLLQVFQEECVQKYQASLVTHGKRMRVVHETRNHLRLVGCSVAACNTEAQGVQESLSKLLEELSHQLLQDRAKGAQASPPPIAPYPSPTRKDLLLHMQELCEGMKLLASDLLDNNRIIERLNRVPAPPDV
# [11] = biological target: T4, Inhibitor of nuclear factor kappa-B kinase subunit epsilon (Homo sapiens); conditions: at 1 µM
# [12] = biological target: T5, Serine/threonine-protein kinase Nek1 (Homo sapiens) (UniProt Q96PY6); conditions: at 0.1 µM
# T5 sequence (whole entry): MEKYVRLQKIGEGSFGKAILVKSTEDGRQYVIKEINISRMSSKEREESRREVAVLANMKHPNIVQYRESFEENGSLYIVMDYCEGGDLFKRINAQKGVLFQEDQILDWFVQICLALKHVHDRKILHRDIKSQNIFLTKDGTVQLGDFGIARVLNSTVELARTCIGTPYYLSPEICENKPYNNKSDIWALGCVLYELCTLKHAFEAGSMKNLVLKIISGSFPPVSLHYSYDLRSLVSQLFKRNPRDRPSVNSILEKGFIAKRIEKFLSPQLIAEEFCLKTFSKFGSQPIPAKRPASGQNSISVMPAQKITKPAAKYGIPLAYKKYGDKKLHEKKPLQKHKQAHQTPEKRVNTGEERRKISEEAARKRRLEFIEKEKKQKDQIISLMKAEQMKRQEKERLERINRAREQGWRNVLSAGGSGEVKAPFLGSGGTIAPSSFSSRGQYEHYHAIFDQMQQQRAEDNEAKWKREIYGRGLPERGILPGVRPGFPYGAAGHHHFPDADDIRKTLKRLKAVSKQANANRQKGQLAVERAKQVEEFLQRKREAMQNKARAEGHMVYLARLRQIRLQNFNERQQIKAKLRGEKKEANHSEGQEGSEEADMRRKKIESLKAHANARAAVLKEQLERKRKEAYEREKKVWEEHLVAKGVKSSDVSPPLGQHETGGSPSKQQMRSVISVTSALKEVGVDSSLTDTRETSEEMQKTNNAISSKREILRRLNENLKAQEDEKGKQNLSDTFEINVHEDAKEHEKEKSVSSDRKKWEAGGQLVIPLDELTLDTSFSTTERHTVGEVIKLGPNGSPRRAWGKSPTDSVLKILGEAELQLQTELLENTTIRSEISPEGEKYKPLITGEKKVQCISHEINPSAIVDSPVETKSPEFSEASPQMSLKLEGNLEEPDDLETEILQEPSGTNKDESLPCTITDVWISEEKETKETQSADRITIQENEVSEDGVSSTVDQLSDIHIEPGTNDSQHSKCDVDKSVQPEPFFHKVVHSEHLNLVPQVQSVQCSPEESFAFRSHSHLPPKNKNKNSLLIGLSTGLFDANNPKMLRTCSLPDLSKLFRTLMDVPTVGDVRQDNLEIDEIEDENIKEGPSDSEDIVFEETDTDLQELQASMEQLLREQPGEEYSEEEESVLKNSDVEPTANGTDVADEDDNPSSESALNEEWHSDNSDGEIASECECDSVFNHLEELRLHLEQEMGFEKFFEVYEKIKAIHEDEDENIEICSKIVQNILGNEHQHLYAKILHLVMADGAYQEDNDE
# [13] = biological target: T5, Serine/threonine-protein kinase Nek1 (Homo sapiens); conditions: at 1 µM
# [14] = biological target: T6, Serine/threonine-protein kinase Nek2 (Homo sapiens) (UniProt P51955); conditions: at 0.1 µM
# T6 sequence (whole entry): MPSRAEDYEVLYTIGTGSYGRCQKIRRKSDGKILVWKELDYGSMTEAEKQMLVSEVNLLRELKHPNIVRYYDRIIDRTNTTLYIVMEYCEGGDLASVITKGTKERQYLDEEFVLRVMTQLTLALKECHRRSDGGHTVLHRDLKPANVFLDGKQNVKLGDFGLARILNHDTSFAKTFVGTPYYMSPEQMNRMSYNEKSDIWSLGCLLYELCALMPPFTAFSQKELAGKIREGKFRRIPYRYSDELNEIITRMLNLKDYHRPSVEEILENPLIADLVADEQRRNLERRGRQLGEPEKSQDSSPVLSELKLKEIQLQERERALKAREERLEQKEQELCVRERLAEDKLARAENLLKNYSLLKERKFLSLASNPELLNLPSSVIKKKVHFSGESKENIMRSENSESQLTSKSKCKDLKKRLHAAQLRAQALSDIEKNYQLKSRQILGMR
# [15] = biological target: T6, Serine/threonine-protein kinase Nek2 (Homo sapiens); conditions: at 1 µM
# [16] = biological target: Serine/threonine-protein kinase Nek6 (Homo sapiens) (UniProt Q9HC98); conditions: at 0.1 µM
# [17] = biological target: Serine/threonine-protein kinase Nek6 (Homo sapiens) (UniProt Q9HC98); conditions: at 1 µM
# [18] = biological target: Serine/threonine-protein kinase Nek7 (Homo sapiens) (UniProt Q8TDX7); conditions: at 0.1 µM
# [19] = biological target: Serine/threonine-protein kinase Nek7 (Homo sapiens) (UniProt Q8TDX7); conditions: at 1 µM
# [20] = biological target: T7, Serine/threonine-protein kinase Nek9 (Homo sapiens) (UniProt Q8TD19); conditions: at 0.1 µM;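 also: reported value is the mean percent inhibition of NEK9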
# T7 sequence (whole entry): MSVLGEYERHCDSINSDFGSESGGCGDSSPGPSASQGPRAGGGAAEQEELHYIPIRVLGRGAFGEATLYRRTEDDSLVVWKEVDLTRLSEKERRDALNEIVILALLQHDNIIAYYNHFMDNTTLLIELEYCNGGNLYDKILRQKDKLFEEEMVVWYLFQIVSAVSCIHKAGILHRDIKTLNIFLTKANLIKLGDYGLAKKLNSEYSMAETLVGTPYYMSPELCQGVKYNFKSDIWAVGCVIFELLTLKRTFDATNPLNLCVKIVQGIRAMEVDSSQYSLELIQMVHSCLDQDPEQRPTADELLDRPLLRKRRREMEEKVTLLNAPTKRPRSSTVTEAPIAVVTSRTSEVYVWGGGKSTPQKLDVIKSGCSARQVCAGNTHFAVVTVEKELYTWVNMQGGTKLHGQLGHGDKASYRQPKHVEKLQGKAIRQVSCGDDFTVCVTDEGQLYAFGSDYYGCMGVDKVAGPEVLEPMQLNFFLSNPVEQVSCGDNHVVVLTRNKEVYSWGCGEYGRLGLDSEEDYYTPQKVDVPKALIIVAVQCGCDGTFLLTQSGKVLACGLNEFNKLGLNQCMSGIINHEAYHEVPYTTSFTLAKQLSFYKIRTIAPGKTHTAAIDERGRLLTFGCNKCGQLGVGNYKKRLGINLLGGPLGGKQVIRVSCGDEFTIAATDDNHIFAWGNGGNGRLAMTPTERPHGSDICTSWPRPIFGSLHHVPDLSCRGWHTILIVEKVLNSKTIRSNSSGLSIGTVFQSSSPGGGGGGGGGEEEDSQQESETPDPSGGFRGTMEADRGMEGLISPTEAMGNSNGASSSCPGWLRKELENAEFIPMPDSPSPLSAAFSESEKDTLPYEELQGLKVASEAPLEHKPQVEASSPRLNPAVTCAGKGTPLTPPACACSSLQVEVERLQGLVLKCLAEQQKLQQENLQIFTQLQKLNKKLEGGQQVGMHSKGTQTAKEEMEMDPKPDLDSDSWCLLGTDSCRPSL
# Casein kinase II subunit alpha (Homo sapiens), sequence (P68400 whole entry, looked up): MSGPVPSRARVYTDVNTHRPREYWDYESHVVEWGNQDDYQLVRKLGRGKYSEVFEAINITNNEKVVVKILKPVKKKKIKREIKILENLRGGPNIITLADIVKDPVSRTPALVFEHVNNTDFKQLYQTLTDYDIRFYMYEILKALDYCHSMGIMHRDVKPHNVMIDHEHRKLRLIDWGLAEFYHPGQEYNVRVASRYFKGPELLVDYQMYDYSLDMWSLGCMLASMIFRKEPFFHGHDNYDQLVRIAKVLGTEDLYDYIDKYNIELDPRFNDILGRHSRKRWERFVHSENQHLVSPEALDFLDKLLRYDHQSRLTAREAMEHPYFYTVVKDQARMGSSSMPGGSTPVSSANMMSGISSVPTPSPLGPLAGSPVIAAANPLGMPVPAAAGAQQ
# Serine/threonine-protein kinase Nek7 (Homo sapiens), sequence (Q8TDX7 whole entry, looked up): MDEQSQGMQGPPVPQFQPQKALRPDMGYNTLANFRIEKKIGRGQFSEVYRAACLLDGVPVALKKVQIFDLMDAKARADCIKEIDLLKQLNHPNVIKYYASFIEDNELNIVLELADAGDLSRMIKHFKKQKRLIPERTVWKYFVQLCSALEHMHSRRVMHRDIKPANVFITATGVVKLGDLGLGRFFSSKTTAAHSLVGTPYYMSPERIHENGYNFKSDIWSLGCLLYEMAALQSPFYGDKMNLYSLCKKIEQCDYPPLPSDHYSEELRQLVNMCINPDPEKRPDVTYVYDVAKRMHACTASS
# Serine/threonine-protein kinase Nek6 (Homo sapiens), sequence (Q9HC98 whole entry): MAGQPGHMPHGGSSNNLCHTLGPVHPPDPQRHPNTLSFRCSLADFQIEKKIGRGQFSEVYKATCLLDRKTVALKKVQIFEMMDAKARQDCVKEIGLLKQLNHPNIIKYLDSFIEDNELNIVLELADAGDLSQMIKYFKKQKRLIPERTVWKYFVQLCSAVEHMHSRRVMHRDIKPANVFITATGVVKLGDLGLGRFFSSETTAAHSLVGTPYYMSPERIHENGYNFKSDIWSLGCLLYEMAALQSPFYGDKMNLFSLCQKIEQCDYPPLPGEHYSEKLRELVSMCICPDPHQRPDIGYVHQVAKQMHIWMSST
# Sphingosine kinase 1 (Homo sapiens), sequence (Q9NYA1 whole entry): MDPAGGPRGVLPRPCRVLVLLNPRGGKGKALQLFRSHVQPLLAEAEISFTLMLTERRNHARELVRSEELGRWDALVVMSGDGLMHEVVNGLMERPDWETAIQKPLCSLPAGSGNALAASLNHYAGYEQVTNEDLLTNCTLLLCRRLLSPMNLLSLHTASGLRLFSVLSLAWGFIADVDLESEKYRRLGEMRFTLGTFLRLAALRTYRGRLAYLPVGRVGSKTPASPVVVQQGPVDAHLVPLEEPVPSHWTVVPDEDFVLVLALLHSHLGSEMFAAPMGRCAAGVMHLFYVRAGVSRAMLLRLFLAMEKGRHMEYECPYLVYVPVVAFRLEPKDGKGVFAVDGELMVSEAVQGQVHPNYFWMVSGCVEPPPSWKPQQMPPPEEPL
SMILES,inhibition [1] [%],inhibition [2] [%],inhibition [3] [%],inhibition [4] [%],inhibition [5] [%],inhibition [6] [%],inhibition [7] [%],inhibition [8] [%],inhibition [9] [%],inhibition [10] [%],inhibition [11] [%],inhibition [12] [%],inhibition [13] [%],inhibition [14] [%],inhibition [15] [%],inhibition [16] [%],inhibition [17] [%],inhibition [18] [%],inhibition [19] [%],inhibition [20] [%]
COc1cc2ncn(-c3cc(OCc4ccccc4Cl)c(C(N)=O)s3)c2cc1OC,-2.81,5.21,-4.96,2.2,9.54,-1.84,5.14,1.96,1.01,0.65,2.71,3.45,15.5,3.49,37.3,1.95,-3.5,4.31,1.21,9.22
Fc1cccc(COc2ccc(Nc3ncnc4sc(-c5cccs5)cc34)cc2Cl)c1,1.25,-2.31,1.14,-0.4,1.52,3.55,1.01,1.1,0.28,-0.11,3.74,2.04,2.57,2.88,1.85,-0.49,1.79,-0.09,5.03,1.95
